# Most compounds without a hit are left out; they make up all but 1.1% or so of the library.
# RXFP1 ag = RXFP1 (human) receptor agonism | AID 2676 | Potency, µM (highest dose often 57.5 µM), actives largely listed as activators | Q9HBX9 | HEK293T-RXFP1 cAMP TR-FRET, 30 min; response scale: percent of porcine relaxin response, buffer zero | 370,000 compounds, 0.3% hits; also: nearly all actives have a fitted effect of over 60% in size
# Target sequence (Q9HBX9 whole entry, looked up): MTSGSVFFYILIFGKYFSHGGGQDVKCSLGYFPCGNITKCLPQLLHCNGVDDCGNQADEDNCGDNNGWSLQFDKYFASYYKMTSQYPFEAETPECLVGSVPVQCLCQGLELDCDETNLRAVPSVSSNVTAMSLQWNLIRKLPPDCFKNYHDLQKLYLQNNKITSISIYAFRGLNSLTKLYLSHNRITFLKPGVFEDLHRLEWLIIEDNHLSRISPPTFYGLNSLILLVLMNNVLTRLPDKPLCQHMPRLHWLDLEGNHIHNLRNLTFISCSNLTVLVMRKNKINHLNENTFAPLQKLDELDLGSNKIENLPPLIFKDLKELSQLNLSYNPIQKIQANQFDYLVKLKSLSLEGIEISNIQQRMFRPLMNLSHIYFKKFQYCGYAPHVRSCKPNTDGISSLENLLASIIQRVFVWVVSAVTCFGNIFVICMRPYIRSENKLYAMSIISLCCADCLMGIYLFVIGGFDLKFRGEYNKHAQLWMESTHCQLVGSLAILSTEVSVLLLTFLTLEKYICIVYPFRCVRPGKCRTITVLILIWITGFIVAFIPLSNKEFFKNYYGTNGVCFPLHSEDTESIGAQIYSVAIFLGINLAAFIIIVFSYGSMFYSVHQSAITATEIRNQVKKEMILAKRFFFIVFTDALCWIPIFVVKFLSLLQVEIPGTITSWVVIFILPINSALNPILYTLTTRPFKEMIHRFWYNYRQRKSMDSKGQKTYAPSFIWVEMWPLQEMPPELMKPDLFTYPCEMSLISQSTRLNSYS
#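 HEK293T cells stably expressing RXFP1 were pretreated with the PDE4 inhibitor Ro 20174, exposed to compounds for 30 min at 37C, lysed, and cAMP was read by TR-FRET. Data normalized to buffer (basal) and 29 nM porcine relaxin (100%).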
# gsp antagonist = antagonists of gsp mutant (McCune-Albright syndrome) | AID 624288 | 340,000 compounds, 0.4% hits | Potency, µM (series often up to 76.9 µM), most hits filed as inhibitors | gsp-mutant cells, cAMP HTRF, 30 min; calls by dose curve; cell line not stated here;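 also: intracellular cAMP measured with PDE inhibitor Ro 20-1724 present during compound exposure; nearly all actives have a fitted effect of over 65% in size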
#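 HTRF cAMP read-out (cAMP-d2 plus anti-cAMP antibody-K in lysis buffer, 30 min RT). Before lysis, cells are exposed to compounds with […] for 30 min at 37C in DPBS containing Ca/Mg, BSA and Tween 20.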
# gsp agonist = activates gsp, the McCune-Albright syndrome mutation. gsp mutant cells, cAMP HTRF, 30 min. Potency, µM (series often up to 76.9 µM), usual class: activators. 340,000 compounds, 0.13% hits; active = well fitted activation curve with a large enough effect; inconclusive = small, poorly fitted or top-dose-only effect, or another doubt; inactive = no such curve, though single readings can be large or run the other way; cell line not stated here;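 also: phosphodiesterase inhibitor Ro 20-1724 added with compounds to block cAMP breakdown; nearly all actives have a fitted effect of over 60% in size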
#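 Cells stably selected in G418 were plated at 2000/well, grown 16-24 hr, then given compounds in DMSO with the PDE inhibitor […] (300 uM solution added) for 30 min at 37C; cAMP was read by HTRF.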
# ASM inhibitor = blocks human secretory acid sphingomyelinase; placental ASM, HMU-PC fluorogenic substrate, 60 min; Potency, µM (highest dose often 57.5 µM), actives largely listed as inhibitors; 340,000 compounds, 0.006% hits; AID 504937
#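 Human placenta-derived ASM enzyme was preincubated with compound for 10 minutes at room temperature, then given fluorogenic substrate HMU-PC0 (9 uM final) for 60 minutes at 37 °C; a pH 10 stop preceded fluorescence reading at Ex 386/Em 447 nm.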
# RXFP1 antagonist = blocks the human relaxin receptor RXFP1; Q9HBX9; HEK293-RXFP1, relaxin-stimulated cAMP HTRF, 30 min; hits give low values; activity change, negative = inhibition, % at 57.5 µM; 350,000 compounds, 0.59% hits; AID 1259400;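 active = activity change of -60% or lower, but not beyond a set lower limit; inconclusive = change between -60% and -40%, or beyond the set limit; inactive = change above -40%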
# Integrin act MD = activates integrin-mediated alleviation for muscular dystrophy. 350,000 compounds, 0.064% hits. AID 624291. alpha7betagal myoblasts, beta-gal FDG fluorescence, 48 h. Potency, µM (doses to about 38.3 µM), usual class: activators; also: nearly all actives have a fitted effect of over 60% in size
#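 Alpha7betagal+/- myoblasts (passage 13) were plated 16-24 hr, then exposed to compounds (1:260 dilution of DMSO stock) for 48 hours at 37C. After MPER lysis, β-galactosidase reporter activity was read as FDG fluorescence (ex 480/em 540) after 30 minutes.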
# Hits are given with their value; i = inactive; ? = inconclusive; nt = no result given; [ ] = remark or other dose. Unless noted, calls follow the shape of the dose curve; as a rule, active = well fitted curve in the direction sought with a large enough effect; inconclusive = small, poorly fitted or top-dose-only effect, or another doubt; inactive = no such curve, though single readings can be large; an effect the other way counts as inactive or inconclusive.
SMILES,RXFP1 ag,gsp antagonist,gsp agonist,ASM inhibitor,RXFP1 antagonist,Integrin act MD
O=C(Nc1ccc(N2CCN(C(=O)c3cccs3)CC2)cc1)c1ccc(F)cc1,i,i,i,i,-66,i
CC(NC(=O)CCn1c(=O)c2cccn2c2ccc(F)cc21)c1ccccc1 (centres undefined),i,nt,nt,nt,i,nt
C=CCNC(=O)/C(C#N)=C/c1cc(Br)ccc1OC,i,i,i,i,-68,i
Cn1c(CCC(N)=O)nnc1SCC(=O)Nc1ccccc1C(=O)NC1CC1,i,i,i,i,i,i
O=C(NCC1CCCO1)c1ccc2c(=O)n(CC3CCCO3)c(=S)[nH]c2c1 (centres undefined),i,i,i,i,i,i
CCO[C@H]1OC(C(=O)N2CCN(Cc3ccc4c(c3)OCO4)CC2)=C[C@@H](C(C)(C)C)[C@@H]1CCCO,i,7.9µM,nt,i,nt,i
CC(C)C(C(=O)Nc1nccs1)c1ccc(Cl)cc1 (centres undefined),i,i,i[15.4 µM],i,-83,i
O=S(=O)(Nc1nc2ccccc2nc1Nc1cccc(S(=O)(=O)N2CCCCC2)c1)c1ccccc1,i,35µM,i,i,i,i
CCN(CC(=O)Nc1c(F)cccc1F)C(=O)CCCN1C(=O)c2cccc3cccc(c23)C1=O,nt,nt,13µM,nt,i,i
O=C(CCc1ccccc1)NCc1nc2cccnc2n1Cc1ccc(F)cc1,i,nt,nt,nt,i,nt
O=C(CC1SC(=O)N(c2ccccc2)C1=O)Nc1ccc(Cl)cc1 (centres undefined),i,i,i[15.4 µM],i,-70,i
COc1ccc(CCNC(=O)c2ccc3c(c2)CCN3S(=O)(=O)c2ccc(C)cc2)cc1,i,nt,nt,nt,i,nt
CCCNC(=O)C1CCC(Cn2c(=O)c3sccc3n(CC(=O)NCc3cccc(OC)c3OC)c2=O)CC1 (centres undefined),22µM,nt,nt,nt,nt,nt
CCN(CC)S(=O)(=O)c1ccc2c(c1)N(CC(=O)NCc1ccccn1)C(=O)CO2,25µM,i,?,i,i,i
CCc1cccc(OCC2Cn3c(nc4c3c(=O)[nH]c(=O)n4C)O2)c1 (centres undefined),i,i,i,i,i,i
CC(C)(C)c1csc(NC(=O)c2cccnc2)n1,i,i,?,i,i,?
O=C(NNC(=O)c1ccccc1F)c1ccc(-c2ccc(Cl)cc2)o1,i,i,i[15.4 µM],i,-87,i
CCN(Cc1ccc2c(c1)OCO2)C(=O)CSc1ncnc2sccc12,i,i,i,i,i,i
CC(=O)Nc1ccc(NC(=O)c2cc(-c3cc(C)cc(C)c3O)n[nH]2)cc1,i,i,i,?,i,i
CCn1c(CN2CCCCC2)nc2cc(S(=O)(=O)N3CCCCC3)ccc21,i,11µM,i,i,i,i
O=C(O)c1ccc(Cn2cc(/C=C\[N+](=O)[O-])c3ccccc32)o1,i,i,i,i,i,i
CCCCN(CCN(CCCC)C(=O)N1CCOCC1)C(=O)N1CCOCC1,nt,nt,nt,nt,i,nt
COc1cccc(C(=O)c2c(-c3ccccc3)ncc3cc(OC)c(OC)cc23)c1,nt,i,nt,i,nt,i
O=C(CCCn1c(=S)[nH]c2cc3c(cc2c1=O)OCO3)N1CCN(c2ccccc2F)CC1,i,i,i,i,?,i
Cc1cc(-c2c(C)[nH]n(-c3ccc(Cl)cc3)c2=O)n[nH]1,i,40µM,i,i,i,i
SMILES,RXFP1 ag,gsp antagonist,gsp agonist,ASM inhibitor,RXFP1 antagonist,Integrin act MD
COc1ccc(Nc2nnc(-c3ccc(O)cc3)c3ccccc23)cc1,i,25µM,i,i,i,i
O=C(Nc1nnc(C(F)(F)F)s1)C1COc2ccccc2O1 (centres undefined),i,35.5µM,i,i,i,?
CCCCCCCCCCCCCCCCCCN(C)C,nt,nt,nt,nt,i,nt
CCOC(=O)c1ccc(NC(=O)C(CC)Sc2nncn3c2cc2oc(C)cc23)cc1 (centres undefined),i,nt,nt,nt,-79,nt
CSc1ccc(CCNC(=O)CCCn2c(=O)c3cccn3c3ccccc32)cc1,i,nt,nt,nt,-75,nt
Cc1cc(C)c(NC(=O)Cn2nnc(-c3nc(-c4ccccc4)no3)c2N)c(C)c1,i,nt,nt,nt,i,nt
COc1ccc(-n2cc(-c3ccccc3)c3c(=O)[nH]cnc32)cc1,i,i,i[15.4 µM],i,i,i
Cc1ccc(CCn2c3c(c4cc(Cl)ccc42)CN(C)CC3)cn1,nt,nt,nt,nt,i,nt
CC(C)Cn1c(CN2CCN(c3cccc(Cl)c3)CC2)nc2c1c(=O)[nH]c(=O)n2C,i,nt,nt,nt,nt,nt
O=C(Nc1ccccc1)Nc1cc(OCC(F)(F)F)cc(OCC(F)(F)F)c1,i,31.6µM,i[15.4 µM],i,-72.2,i
CCCc1cc(-c2[nH]ncc2-c2ccc3c(c2)OCCCO3)c(O)cc1O,i,i,?,i,-76,i[7.66 µM]
CCS(=O)(=O)c1oc(-c2ccc(F)cc2)nc1S(=O)(=O)c1ccc(Br)cc1,i,nt,nt,nt,-102,nt
Nc1ccccc1-c1n[nH]c(=S)s1,28µM,i,?,i,i,i
CN(C)CCCN1c2ccccc2Sc2ccc3ccccc3c21,nt,i,i,i,-63,i
Cc1c(/C=N/Nc2nc3ccccc3[nH]2)c2ccccc2n1C,i,40µM,i[15.4 µM],i,i,i
Cc1ccc(C(=O)Nc2ccc(SC(F)F)cc2)s1,i,nt,i[15.4 µM],i,-73,i
CS(=O)(=O)c1ccc(Cl)c(NC(=O)CSc2nncn2-c2ccccc2)c1,i,i,i[15.4 µM],i,i,13µM
CCN(Cc1ccc2c(c1)OCCO2)C(=O)CSc1nc(C)nc2sc(C)c(C)c12,i,50µM,i,i,i,i
CC1CCC2(CC1)NC(=O)N(CC(=O)N1CCN(c3ccccc3)CC1)C2=O (centres undefined),i,i,i,i,i,i
COc1cccc(CN(C(=O)c2oc3ccccc3c2C)C2CCS(=O)(=O)C2)c1 (centres undefined),i,nt,nt,nt,i,nt
COc1cc(C2Nc3cccc4cccc(c34)N2)cc(OC)c1OC(C)=O,i,i,i,i,?,i
C=CCc1c(C)nc(-c2ccccc2)nc1N/N=C/c1ccccc1,i,i,i,i,i,11.2µM
CCCn1c(SCC(=O)Nc2ccccc2C(=O)NC2CC2)n[nH]c1=O,i,i,45µM,i,i,i
CC(C(=O)N1CCN(Cc2ccc3c(c2)OCO3)CC1)c1ccc([N+](=O)[O-])cc1 (centres undefined),i,11µM,i[15.4 µM],i,i,i
CN(C)c1ccc(/C=C/c2ccc3ccccc3[n+]2C)cc1,i,?,i,i,-92,i
CCCCCN(CCCOC)C(=O)C(CCC(=O)O)NC(=O)c1ccc(Cl)c(Cl)c1 (centres undefined),nt,nt,nt,nt,i,nt
CCOc1ccc(CCNC(=O)CCCn2c(=O)c3cccn3c3ccccc32)cc1,?,nt,nt,nt,i,nt

# Assay outcomes from PubChem BioAssay.
